Sampled rows, rich in hits. Any-hit rate of the full collection: about 2.5%.
Apoferritin bind: binds horse apoferritin like a general anesthetic | apoferritin/1-aminoanthracene competitive binding, fluorescence | P02791 | AID 485281 | 350,000 tested, 0.074% active | Potency, µM (doses to about 77.5 µM), without a hit: at the top dose activity change, negative = displacement, usual class: inhibitors; also: potency is read from the fitted curve at half-maximal effect; % is scaled to controls: 0 for no effect and ±100 for the full control effect; nearly all actives have a fitted effect of over 20% in size
Target sequence (P02791 2-175 limits assumed): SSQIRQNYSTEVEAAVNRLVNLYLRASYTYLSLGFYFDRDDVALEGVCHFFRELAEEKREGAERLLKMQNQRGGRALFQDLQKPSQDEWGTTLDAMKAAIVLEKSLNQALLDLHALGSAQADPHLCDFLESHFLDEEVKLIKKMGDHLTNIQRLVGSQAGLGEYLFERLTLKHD
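Read-out: endpoint 1-AMA fluorescence, excitation 380 nm and emission 535 nm, after compounds sit 10 min at room temperature with 10 uM horse-spleen apoferritin in 50% saturated 1-AMA/PBS. Values come from four-parameter Hill fits.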
D2 PAM-1: positive allosteric modulators of human D2 dopamine receptor. P14416. HEK293 T-REx D2, calcium flux, EC20 dopamine potentiation. potentiation, % at 10 µM. 340,000 tested, 0.34% active. AID 485347;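 active = potentiation over 3 SD above the plate norm, cut at about 30% in these data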; also: 0% is about no effect
Target sequence (P14416 whole entry, looked up): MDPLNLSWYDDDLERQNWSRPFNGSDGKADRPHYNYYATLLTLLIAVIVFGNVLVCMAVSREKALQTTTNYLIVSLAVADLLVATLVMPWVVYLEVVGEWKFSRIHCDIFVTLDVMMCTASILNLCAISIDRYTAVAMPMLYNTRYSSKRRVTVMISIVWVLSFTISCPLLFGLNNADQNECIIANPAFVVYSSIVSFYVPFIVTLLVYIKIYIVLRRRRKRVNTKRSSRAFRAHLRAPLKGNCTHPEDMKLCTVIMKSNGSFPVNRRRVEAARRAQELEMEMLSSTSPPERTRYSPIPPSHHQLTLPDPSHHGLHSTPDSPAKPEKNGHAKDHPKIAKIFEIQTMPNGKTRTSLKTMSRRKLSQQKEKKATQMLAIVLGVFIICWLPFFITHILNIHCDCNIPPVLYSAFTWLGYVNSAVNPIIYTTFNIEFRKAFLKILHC
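Tetracycline-induced HEK293 T-REx cells force-coupled to calcium signalling expressed D2; compounds were pin-added after a 10 s baseline, read kinetically 180 s, then an EC20 dopamine challenge followed with a further 180 s calcium read.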
D2 PAM-2: human D2 receptor positive allosteric modulation; P14416; DiscoveRx D2 beta-arrestin cells, luminescence, 90 min; 100% = 57 uM dopamine signal; potentiation, % (test concentration not listed); 360,000 tested, 0.23% active; AID 624464; in the data active = potentiation above about 50%; inconclusive = mostly about 30% to 49%
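PathHunter D2 cells, attached overnight at 37 deg C, received compound in DMSO plus dopamine at EC20 (50 nM final) for 90 min at 37 deg C. Beta-arrestin recruitment was read as luminescence after 1 h with detection reagent at ambient temperature.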
D2 ag-1: human D2 receptor agonism in beta-arrestin assay | P14416 | DiscoveRx PathHunter D2 beta-arrestin, luminescence, 90 min; 100% = 57 uM dopamine signal | activation, % (concentration not given with the values) | 360,000 tested, 0.084% active; in the data active = activation above about 40%; inconclusive = between about 15% and that limit
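DiscoveRx PathHunter D2 beta-arrestin cells (2,100/well) attached overnight, then compound-stimulated 90 min at 37 C in HBSS/10 mM HEPES/0.1% Tween-20 buffer; beta-galactosidase complementation read by luminescence after 1 h at ambient temperature. Dopamine 57 uM final (EC100) as control.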
D2 ag-2: agonists of human D2 dopamine receptor | P14416 | HEK293 T-REx D2 cells, calcium flux agonist mode | activation, % at 2 µM | 340,000 tested, 0.53% active;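 active = activation over 3 SD above normal in the single-dose calcium agonist read, cut at about 30% in these data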; also: 0% is about no effect
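Tetracycline-induced HEK293 Trex cells with D2 receptor force-coupled to calcium signaling, plated overnight at 30 C and loaded with no-wash calcium dye. Calcium flux read kinetically for 180 s after compound addition; responses flag agonists.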
D2 antagonist: antagonists of human D2 dopamine receptor; AID 485344; inhibition, % at 10 µM; HEK293 TREx D2 cells, calcium flux, dopamine EC80; 340,000 tested, 2% active; P14416; in the data active = inhibition above about 30%; inactive = below that, where a call was filed; also: 0% is about no effect
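Measurement of antagonist activity uses fluorescent calcium dye in inducible HEK293 T-REx D2 cells: 10 s baseline, compound addition with 180 s read, EC80 dopamine addition with a further 180 s read.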
D3 arrestin ag: activates human D3 dopamine receptor beta-arrestin recruitment; AID 720506; Potency, µM (series often up to 76.9 µM), without a hit: at the top dose activation, usual class: activators; DiscoveRx D3 beta-arrestin cells, luminescence, 90 min; 2,300 tested, 4% active; shares compounds with D2 ag-2;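 also: potency is read from the fitted curve at half-maximal effect; 100% = dopamine control response; nearly all actives have a fitted effect of over 70% in size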
D2 ag-3: counter-screen for D3 agonists: human D2 dopamine receptor agonism | shares compounds with D2 ag-2 | 2,300 tested, 5.9% active | DiscoveRx PathHunter D2 beta-arrestin, luminescence, 90 min; response scale: percent relative to full dopamine signal | Potency, µM (series often up to 76.9 µM), for inactives: at the top dose activation, usual class: activators; also: potency is read from the fitted curve at half-maximal effect; % of control where 0% means no effect; nearly all actives have a fitted effect of over 70% in size
The depositor's hits bear a star; ? = inconclusive; . = no result given. Unless noted, calls follow the shape of the dose curve; as a rule, active = well fitted curve in the direction sought with a large enough effect; inconclusive = small, poorly fitted or top-dose-only effect, or another doubt; inactive = no such curve, though single readings can be large; an effect the other way counts as inactive or inconclusive.

SMILES	Apoferritin bind	D2 PAM-1	D2 PAM-2	D2 ag-1	D2 ag-2	D2 antagonist	D3 arrestin ag	D2 ag-3
COc1ccc2c(c1)C1=C(CC2)C(c2ccc(C)cc2)NC(=S)N1 (stereo unspecified)	-12%	.	-5	6	1	-2	.	.
Cc1ccc2c(c1)cc(CN(Cc1ccco1)C(=O)COc1ccccc1)c1nnnn12	3%	-1	-17	-1	2	23	.	.
CSc1cccc(NC(=S)NC(=O)CCc2ccccc2)c1	-7%	3	-7	?	1	-7	.	.
O=[N+]([O-])c1cc(/C=N/N/C(=N/c2ccccn2)c2ccccn2)ccc1O	-20%	-9	-23	-2	29	-6	-25%	-13%
Cc1ccc(C)c(NC(=S)NNC(=O)c2csc3c2CCCC3)c1	?	19	-23	-8	0	-1	.	.
Cc1ccc(CN2CCN(c3ncccn3)CC2)o1	-9%	-26	?	?	85*	86*	-6%	?
COc1ccccc1N1CCN(C2CCCN(Cc3c(F)cccc3F)C2)CC1 (stereo unspecified)	1%	-21	-2	-4	0	53*	.	.
N#Cc1ccc(C(=O)OCc2cccc(S(=O)(=O)N3CCOCC3)c2)cc1	.	-7	-22	-1	0	-5	.	.
O=C(COC(=O)c1cncc(Br)c1)NC1CC1	-9%	9	-13	-3	0	5	.	.
COC(=O)CCN(C(=O)C12CC3CC(CC(C3)C1)C2)c1ccccn1	-17%	-19	?	?	69*	33*	-4%	?
Cc1ccccc1CN1CCN(CC(=O)NCCCN2CCN(c3ccc(F)cc3)CC2)C1=O	-9%	-16	-37	-2	5	64*	0%	22%
CCC1(C)NC(=O)N(CC(=O)N2CCC(Cc3ccccc3)CC2)C1=O (stereo unspecified)	.	-4	-5	-3	1	-20	.	.
CCOC(=O)CNc1c(-c2ccc(O)cc2)nc2ccc(Cl)cn12	4%	15	8	1	-1	8	.	.
O=[N+]([O-])c1ccc(OCC(O)CN2CCN(c3ccccc3F)CC2)cc1 (stereo unspecified)	-13%	-26	-15	?	79*	91*	?	?
O=C(Nc1ccon1)c1nc[nH]c1C(=O)N1CCc2ccccc2C1	.	0	-10	-2	0	-6	-1%	-4%
OC(COCc1ccccc1)CN1CCN(c2ccccc2F)CC1 (stereo unspecified)	-3%	-22	-29	6	64*	111*	?	?
CC(=O)Nc1sc(N/N=C/c2ccccc2)nc1-c1ccc(C)cc1	-9%	-3	14	?	-1	-6	.	.
CCCC(=O)Nc1ccc2c(c1)nc(CCN1CCN(c3ccccn3)CC1)n2C	-2%	-22	-10	8	67*	47*	?	?
CC(COc1ccccc1)N1CCC(CO)(Cc2ccccc2)CC1 (stereo unspecified)	-10%	-12	-11	?	68*	85*	6%	?
COCCn1c(SCC(=O)NCc2ccc3c(c2)OCO3)nnc1-c1c[nH]c2ccccc12	-13%	-13	-1	-3	64*	-9	3%	-2%
CCCCN(C)CCNC(=O)c1ccc2c(c1)NC(=O)C(N1CCCCC1)S2 (stereo unspecified)	?	-21	-42	-1	50*	73*	?	15%
COc1ccc(Cn2c(CO)cnc2SCC(=O)Nc2cc(C)on2)cc1	-8%	6	-7	-2	0	-6	.	.
COc1cc2c(cc1OC)C1CCc3cc4c(cc3C1N=C2)OCO4 (stereo unspecified)	.	.	-1	-3	.	.	.	.
COc1ccc(OC)c(-c2cc(C(=O)NCc3cccs3)no2)c1	-13%	-23	-15	-2	0	24	.	.
CCCCC(=O)NC(=S)Nc1ccccc1C(=O)Nc1ccccc1	1%	-4	-16	-5	-1	4	.	.
SMILES	Apoferritin bind	D2 PAM-1	D2 PAM-2	D2 ag-1	D2 ag-2	D2 antagonist	D3 arrestin ag	D2 ag-3
O=C(NCc1ccncc1)c1ccc(NS(=O)(=O)c2ccc(F)cc2)cc1	.	.	-8	1	.	.	-3%	-5%
CCc1cccc(CC)c1NC(=S)NCCc1ccc(O)c(O)c1	-5%	-14	-34	11	36*	25	40µM*	?
COc1ccc(Oc2cc(C)c3ccccc3n2)cc1	?	-19	?	?	44*	45*	?	?
O=C(Nc1ccnn1C1CCN(CCCc2ccccc2)CC1)c1ccccc1	-11%	-15	-7	-1	17	44*	-4%	5%
CCOc1ccccc1NC(=O)C1C2C=CC(C2)C1C(=O)O (stereo unspecified)	-9%	-4	-10	0	-1	3	.	.
C=CCC1Cc2c(cccc2[N+](=O)[O-])C(CC=C)N1 (stereo unspecified)	?	-13	?	?	50*	36*	?	22µM*
CCN1CCc2c(sc(NC(=O)Cc3ccccc3)c2C(N)=O)C1	37%	-23	-15	-6	0	8	.	.
CCOC(=O)C1(CCOc2ccccc2)CCN(Cc2cccn2-c2ncccn2)CC1	-11%	3	-7	1	0	-8	-8%	3%
CCCCCCOC(=O)C(C#N)c1nc2ccccc2nc1N1CCN(C)CC1 (stereo unspecified)	?	-3	6	-2	1	-3	.	.
COc1cc(NC(=O)CCCn2c(=O)oc3ccccc32)cc(OC)c1	.	.	-9	-1	.	.	.	.

Screens deposited in PubChem BioAssay by National Center for Advancing Translational Sciences (NCATS).
